# Tests used:
# Conditions in all cases: concentration: 1 μM, replicates: in singlicate; n = 1
# [1] = test system: CAMK1B
# [2] = test system: CAMK1D
# [3] = test system: CAMK1G
# [4] = test system: CAMK1
# [5] = test system: CAMK2A
# [6] = test system: CAMK2B
# [7] = test system: CAMK2D
# [8] = test system: CAMK2G
# [9] = test system: CAMK4
# [10] = test system: CAMKK1
# 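Further: KINOMEscan kinase panel screen.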
SMILES,%Inh [1],%Inh [2],%Inh [3],%Inh [4],%Inh [5],%Inh [6],%Inh [7],%Inh [8],%Inh [9],%Inh [10]
Cc1cc(-c2ccc3c(c2)CC[C@@H](N[C@@H](C)c2ccccc2)C3)cnc1N.Cl [GW412617],4%,13%,100%,23%,0%,0%,97.6%,21%,18%,12%
Cc1cccc(-c2nc(Nc3cccc(C(N)=O)c3)c3ccccc3n2)n1 [GW876019],0%,0%,9%,0%,0%,0%,7%,0%,3%,12%
COc1cc2nccc(Nc3ccc(NC(=O)c4ccc(C)cc4)c(O)c3)c2cc1OC.Cl [GW440132],0%,20%,6%,15%,0%,0%,17%,35%,0%,0%
COc1cc2ncnc(Nc3ccc4nc(-c5ccccc5)[nH]c4c3)c2cc1OC.Cl [GW282450],0%,20%,0%,29%,0%,0%,1%,24%,0%,11%
Fc1cccc(COc2nnc(-c3ccc4c(c3)CCO4)o2)c1,0%,0%,12%,18%,0%,6%,0%,7%,0%,8%
COc1ccc(CNC(=O)NC2CCN(c3ccnc(Nc4cc(OC)c(OC)c(OC)c4)n3)C2)cc1 (stereo not drawn) [GSK1379748],2%,15%,8%,28%,0%,0%,16%,17%,0%,8%
CN(C)CCN(C)C(=O)c1cc(-c2ccncc2)c(-c2ccc(Cl)c(O)c2)o1.Cl.Cl [SB-710397],6%,13%,0%,10%,0%,0%,0%,1%,0%,0%
O=C(Nc1ccccc1)Nc1cccc(Oc2ccc3nccn3n2)c1,0%,3%,0%,0%,0%,0%,0%,3%,7%,0%
O=S(=O)(c1ccc(-c2ccnc3[nH]ccc23)cc1)N1CCCC1 [GSK846226],30%,31%,33%,39%,47%,12%,44%,34%,0%,2%

# Reference: paper PMC5540273 (PLoS ONE, 2017)
